Laboratory results published in PubChem BioAssay (NCATS).
Results filed as inconclusive are left out. Active and inactive are the calls of the source. The call rests on the fitted dose curve; in most records, active means well fitted curve in the direction sought with a large enough effect; inconclusive means small, poorly fitted or top-dose-only effect, or another doubt; inactive means no such curve, though single readings can be large; an effect the other way counts as inactive or inconclusive.

Experiments:
[1] = qHTS of pediatric cancer cell lines to identify multiple opportunities for drug repurposing: Primary screen for SJ-GBM2 cells (AID 1347091)
Summary of the method: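 Eight- or eleven-point concentration series, 48 h treatment at 37 degrees C in growth media; readout CellTiter-Glo luminescence. Potency and efficacy were taken from the concentration-response curves.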

[2] = qHTS of pediatric cancer cell lines to identify multiple opportunities for drug repurposing: Primary screen for A673 cells (AID 1347092); further: nearly all actives have a fitted effect of over 45% in size
Summary of the method: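 Luminescence from CellTiter-Glo, taken after 15 min at room temperature, served as the proxy for metabolically active cells following 48 h treatment. Both potency and efficacy were taken from curves fitted to the titration data.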

[3] = qHTS of pediatric cancer cell lines to identify multiple opportunities for drug repurposing: Primary screen for SK-N-MC cells (AID 1347093)
Summary of the method: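 Metabolically active cells were quantified by ATP-dependent luminescence (CellTiter-Glo, 15 min at room temperature) following 48 h treatment. Cells had been plated at 500-1,000 per well and settled for 5 h beforehand.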

[4] = qHTS of pediatric cancer cell lines to identify multiple opportunities for drug repurposing: Primary screen for NB-EBc1 cells (AID 1347095)
Summary of the method: (§1)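 Cells seeded at 500-1,000 cells/well in growth media, rested 5 hours at 37 degrees C, 5% CO2, then dosed; MIPE compounds at 11-point (from 0.78 nM) and NPC at 8-point (from 0.59 nM) final concentrations. Viability by CellTiter-Glo luminescence after 48 hours.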

[5] = qHTS of pediatric cancer cell lines to identify multiple opportunities for drug repurposing: Primary screen for SK-N-SH cells (AID 1347098); further: nearly all actives have a fitted effect of over 65% in size
Summary of the method: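 Cells (500-1,000/well) rested 5 h, then received compounds for 48 h; metabolically active cells were measured by CellTiter-Glo luminescence. Final concentrations spanned up to 46 µM (MIPE, 11-point) or 0.59 nM-46 µM (NPC, 8-point) in primary screens, 11-point in follow-ups.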

[6] = qHTS of pediatric cancer cell lines to identify multiple opportunities for drug repurposing: Primary screen for NB1643 cells (AID 1347099); further: nearly all actives have a fitted effect of over 50% in size
Summary of the method: as §1

[7] = qHTS of pediatric cancer cell lines to identify multiple opportunities for drug repurposing: Primary screen for U-2 OS cells (AID 1347096); further: nearly all actives have a fitted effect of over 50% in size
Summary of the method: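 Cells (500-1,000/well) in growth media were settled 5 h at 37 degrees C, then given compounds for 48 h. Viability was read as CellTiter-Glo luminescence. Primary runs used MIPE at 11 points (0.78 nM-46 µM) and NPC at 8 points (0.59 nM-46 µM); follow-ups used 11 points.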

[8] = qHTS of pediatric cancer cell lines to identify multiple opportunities for drug repurposing: Primary screen for BT-37 cells (AID 1347094)
Summary of the method: as §1

[9] = qHTS of pediatric cancer cell lines to identify multiple opportunities for drug repurposing: Primary screen for Saos-2 cells (AID 1347097); further: nearly all actives have a fitted effect of over 40% in size
Summary of the method: as §1

Measured: Potency
Potency means the concentration at half of the fitted maximal effect.

CC(C)(C)c1cc(C(=O)O)c(NC(=O)Nc2ccc3[nH]ncc3c2)s1
inactive: [1] | [2] | [4] | [5]
active: [3] 23.5 µM | [6] 23.5 µM

c1cc(-c2sc(-c3ccncc3)c(-c3ccncc3)c2-c2ccncc2)ccn1
inactive: [1] | [4] | [7]
active: [3] 20.9 µM

CCOC(=O)C1=C(N)Oc2ccc(Br)cc2C1C(C#N)C(=O)OCC (stereo not given)
inactive: [8] | [7]
active: [1] 7.43 µM | [4] 6.62 µM | [5] 24.1 µM | [6] 10.5 µM

OC[C@H]1O[C@@H](n2cnc3c2NC=NC[C@@H]3O)C[C@H]1O
not listed: [2] | [3] | [6]
inactive: all other assays above

CNC(=O)c1ccccc1Sc1ccc2c(C=Cc3ccccn3)n[nH]c2c1
inactive: [7]
active: [1] 2.96 µM | [3] 3.32 µM | [6] 16.6 µM

O=C1c2c(O)cc(O)cc2O[C@H](c2cc(O)c(O)c(O)c2)[C@H]1O
inactive: [1] | [7]
active: [2] 14.8 µM | [3] 4.18 µM | [6] 23.5 µM

CC=CC[C@@H](C)C(=O)[C@H]1C(=O)N[C@@H](C(C)C)C(=O)N(C)CC(=O)N(C)[C@@H](CC(C)C)C(=O)N[C@@H](C(C)C)C(=O)N(C)[C@@H](CC(C)C)C(=O)N[C@@H](C)C(=O)N[C@H](C)C(=O)N(C)[C@@H](CC(C)C)C(=O)N(C)[C@@H](CC(C)C)C(=O)N(C)[C@@H](C(C)C)C(=O)N1C
inactive: [4] | [7]
active: [1] 18.7 µM | [9] 18.7 µM | [5] 30.4 µM

CO[C@@H](C(=O)N1Cc2[nH]nc(NC(=O)c3ccc(N4CCN(C)CC4)cc3)c2C1)c1ccccc1
active: [1] 0.187 µM | [2] 5.9 µM | [3] 0.118 µM | [7] 18.7 µM | [9] 0.833 µM | [5] 2.15 µM | [6] 0.118 µM

CO[C@H]1C[C@@H]2CC[C@@H](C)[C@@](O)(O2)C(=O)C(=O)N2CCCC[C@@H]2C(=O)O[C@H]([C@H](C)C[C@@H]2CC[C@H](OC(=O)C(C)(CO)CO)[C@H](OC)C2)CC(=O)[C@H](C)C=C(C)[C@@H](O)[C@@H](OC)C(=O)[C@H](C)C[C@H](C)C=CC=CC=C1C
inactive: [5]
active: [1] 11.8 µM | [8] 30.6 µM | [4] 9.35 µM | [9] 16.6 µM | [6] 23.5 µM

CC1(C)Cc2c(sc(NC(=S)NC(=O)c3ccccc3)c2C(=O)O)CO1
inactive: [1] | [4] | [9]
active: [2] 23.5 µM | [3] 1.66 µM | [6] 5.26 µM

O=c1cc(-c2cccc3c2Sc2ccccc2S3)oc(N2CCOCC2)c1
active: [3] 18.7 µM
inactive: [1] | [4] | [7]

CC(=O)O[C@]1(C(C)=O)CC[C@H]2[C@@H]3C=C(Cl)C4=CC(=O)[C@@H]5C[C@@H]5[C@]4(C)[C@H]3CC[C@@]21C
active: [9] 26.6 µM
inactive: [1] | [4] | [7] | [6]

CCC(=O)NC[C@H](Cc1ccc(OCCc2nc(-c3ccccc3)oc2C)cc1)NC(C)=CC(=O)c1ccc(C(F)(F)F)cc1
active: [1] 3.32 µM | [2] 1.87 µM | [3] 2.35 µM | [4] 0.743 µM | [9] 16.6 µM | [6] 13.2 µM

Nc1ncnc2c1nc(Cl)n2[C@@H]1O[C@H](CO)[C@@H](O)[C@@H]1O
active: [1] 11.8 µM | [2] 23.5 µM | [3] 26.4 µM | [6] 16.6 µM
inactive: [4] | [9]

COCCOc1nc(-c2ccc(Cl)c(Cl)c2)n(-c2ccc(NC(=O)CCl)cc2)n1
active: [1] 16.6 µM | [2] 4.69 µM | [3] 4.69 µM | [4] 16.6 µM | [6] 16.6 µM
inactive: [7]

COc1ccc2c(Oc3ccc(NC(=O)c4c(C)n(CC(C)(C)O)n(-c5ccccc5)c4=O)cc3F)ccnc2c1
active: [1] 0.059 µM | [3] 14.8 µM
inactive: [8]

NC(=O)c1ccc2nc(-c3ccc(Oc4ccc(Cl)cc4)cc3)[nH]c2c1
not listed: [2] | [3] | [8]
inactive: all other assays above

Oc1ccc(C2=Cc3ccc(O)cc3OC2)cc1
active: [1] 5.26 µM | [2] 2.35 µM | [3] 1.66 µM | [4] 1.66 µM | [6] 9.35 µM
inactive: [7]

CCCCCNC(=O)N1CCC(CN(Cc2ccc(Cl)cc2)Cc2ccc([N+](=O)[O-])s2)C1 (stereo not given)
inactive: [1] | [5]
active: [3] 9.35 µM | [4] 26.4 µM | [6] 23.5 µM

COc1ccc(C2Sc3ccccc3N(CCN(C)C)C(=O)C2OC(C)=O)cc1 (stereo not given)
inactive: [1] | [8] | [4] | [7]

C[C@@H]1CCN(C(=O)CC#N)C[C@H]1N(C)c1ncnc2[nH]ccc12
not listed: [2] | [5] | [6]
inactive: all other assays above

Cc1cccc(Nc2nc(-c3ccncc3)cs2)c1
inactive: [3] | [7] | [9] | [5] | [6]
active: [1] 16.6 µM

COc1cccc(-c2cc(=O)c3ccccc3o2)c1N
inactive: [1] | [8] | [4] | [7]
active: [3] 0.662 µM | [6] 20.9 µM

CC(C(=O)O)c1ccc(-c2ccccc2)c(F)c1 (stereo not given)
inactive: [1] | [4] | [7]
active: [5] 24.1 µM | [6] 26.4 µM

O=C(CCc1ccc(O)cc1)c1c(O)cc(O)cc1O[C@@H]1O[C@H](CO)[C@H](O)[C@H](O)[C@H]1O
active: [6] 26.4 µM
not listed: [3]
inactive: all other assays above

CN(C[C@@H]1COCCO1)S(=O)(=O)Nc1ccc2ccc3ncc(-c4cnn(C)c4)cc3c(=O)c2c1
active: [1] 0.372 µM | [2] 7.43 µM | [3] 2.96 µM | [4] 7.43 µM | [5] 17.1 µM

NC(=O)c1cccc(-c2cc(Nc3ccc(OC(F)(F)F)cc3)ncn2)c1
not listed: [2] | [8] | [9]
inactive: all other assays above

O=C1NC(=O)C(=Cc2ccc3nccnc3c2)S1
active: [1] 8.12 µM | [3] 2.29 µM | [4] 4.57 µM | [9] 8.12 µM | [6] 7.24 µM
inactive: [7] | [5]
